In PubChem BioAssay (NCI):
Several values for one entry are separate records, joined by “and”; a condition that tells them apart may be missing. Equal values may be shown once. About 83,000 compounds went through this panel and 20% of them were active in at least one assay; those are over-represented in the sample as a whole.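 The test compound was applied at a single concentration to cells in 96-well plates for 48 hours, and percent growth was recorded.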 Activity calls are given as the source filed them. Rule for the calls: active = growth percent below 10; inactive = the rest.

System: TK-10 renal
Test: NCI-60 one-dose screen, 48 h (100 = growth as untreated, 0 = no growth, -100 = all killed)
Settings: 10 µM unless noted

**Q.** `CC(C)=CCC/C(C)=C/CC/C(C)=C/CSc1ccc(Cl)cc1C(=O)O` was tested. Which growth did it give?
**A.** -67.3% [100 µM] (active) and 28.4% [100 µM] (inactive)

**Q.** With `CN(C)CCNc1ccc(NCC[N+](C)(C)Cc2ccc([N+](=O)[O-])cc2)c2c1C(=O)c1c(O)ccc(O)c1C2=O` as the compound, how does the growth read?
**A.** 91.1% [100 µM] (inactive) and -23.2% [100 µM] (active)

**Q.** For `Cc1cc2c3c(nc4ccccc42)C(=O)c2cccnc2-c3n1`, which growth is on record?
**A.** -10.8% [100 µM] (active) and -100% [100 µM] (active)

**Q.** `CC(=O)NC(CS/N=N/c1nc[nH]c1C(N)=O)C(=O)O` (stereo not drawn) was tested. Which growth did it give?
**A.** 7.53% [100 µM] (active) and 4.2% [100 µM] (active)

**Q.** With `CCOC(=O)CCC(NC(=O)c1ccc(OCc2nc3cc(C(F)(F)F)ccc3nc2-c2ccccc2)cc1)C(=O)OCC` (stereo not drawn) as the compound, how does the growth read?
**A.** 84.3% [100 µM] (inactive) and 14.7% [100 µM] (inactive)

**Q.** Which growth does the source give for `CC(C)(C)N/N=C(\C(=O)Nc1ccc([N+](=O)[O-])cc1[N+](=O)[O-])c1nc2ccc([N+](=O)[O-])cc2[nH]c1=O` here?
**A.** 97.2% [100 µM] (inactive) and 67.6% [100 µM] (inactive)

**Q.** Which growth does the source give for `CCOc1cc2c(cc1O)C(=O)C[C@@H]1[C@@H]2CC[C@]2(C)[C@@H](O)CC[C@@H]12` here?
**A.** 38.8% [100 µM] (inactive) and -2.4% [100 µM] (active)

**Q.** `CC(=O)c1cc2c(s1)C(=O)c1scc(C(C)=O)c1C2=O` was tested. Which growth did it give?
**A.** -9.55% [100 µM] (active) and -86% [100 µM] (active)
